The supplement of paper PMC10127200
Where a name gives a salt, the structure may show the parent alone.

Legend:
Test in all cases: Euclidean distance of Cell Painting phenotypic profile (signed KS, 77 features) to DMSO centroid (dimensionless distance); 5 or 10 uM (library dependent); higher = stronger phenotypic change vs DMSO (phenoactivity)
Details in all cases: 48 h
786-O = system: 786-O
How it was run: (§1)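 Phenoactivity is defined as the Euclidean distance from a compound profile to the median vehicle profile. Each profile comprised 77 Harmony features, scored as signed Kolmogorov-Smirnov statistics versus same-plate vehicle wells, then plate-position corrected, correlation-weighted and replicate-averaged at the top dose. Five cancer lines and one healthy fibroblast line were exposed to library compounds for 48 h at 10 or 5 uM (0.1% DMSO final).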

A549 = system: A549
How it was run: as §1

DU145 = system: DU145
How it was run: as §1

FB = system: FB
How it was run: as §1

HEPG2 = system: HEPG2
How it was run: as §1

OVCAR4 = system: OVCAR4
How it was run: as §1

Compound | Euclidean distance (786-O) | Euclidean distance (A549) | Euclidean distance (DU145) | Euclidean distance (FB) | Euclidean distance (HEPG2) | Euclidean distance (OVCAR4)
O=C(O)c1ccc(-n2nc(-c3ccccc3O)nc2-c2ccccc2O)cc1 [Deferasirox] | 2.29 | 2.01 | 1.82 | 2.5 | 1.64 | 1.99
COCCCN1CCC(NC(=O)c2cc(Cl)c(N)c3c2OCC3)CC1 [Prucalopride Succinat] | 0.911 | 0.777 | 0.699 | 0.581 | 0.684 | 0.827
CC[C@@H]1C(=O)N(C)c2cnc(Nc3ccc(C(=O)N[C@H]4CC[C@H](N5CCN(CC6CC6)CC5)CC4)cc3OC)nc2N1C(C)C [Volasertib (BI 6727)] | 4.44 | 4.28 | 4.03 | 5.55 | 3.66 | 4.01
C#Cc1cccc(Nc2ncnc3cc4c(cc23)OCCOCCOCCO4)c1 [Icotinib] | 1.83 | 1.46 | 1.62 | 1.18 | 1.35 | 1.32
NC(=O)c1cnccn1 [Pyrazinamide] | 1.07 | 1.35 | 0.786 | 1.14 | 1.95 | 1.13
CCN(CC)C(=O)Nc1ccc(OCC(O)CNC(C)(C)C)c(C(C)=O)c1 (configuration not stated) [Celiprolol hydrochloride] | 0.816 | 0.829 | 1.41 | 1.17 | 0.422 | 1.24
N#Cc1ccc(C2CCCc3cncn32)cc1 (configuration not stated) [Fadrozole] | 1.22 | 0.722 | 0.93 | 1.38 | 0.631 | 0.866
Cc1ccc(-n2sc(=O)n(Cc3ccc(F)cc3)c2=O)cc1 | 1.53 | 0.968 | 0.775 | 1.84 | 0.924 | 1.14
OCC(O)CN1CCN(c2ccccc2)CC1 (configuration not stated) [Dropropizine] | 1.11 | 1.8 | 1.39 | 1.1 | 0.735 | 1.98
COc1ccc2cc(C(=O)O)ccc2c1 [6-Methoxy-2-naphthoic acid] | 0.861 | 0.63 | 0.683 | 1.15 | 0.634 | 1.19
CN1C(=O)C(C)(C)Oc2c(-c3cn(C)c(=O)c4[nH]ccc34)cc(S(C)(=O)=O)cc21 | 4.28 | 2.7 | 2.87 | 3.94 | 2.29 | 2.42
C=CC1=C(C(=O)O)N2C(=O)[C@@H](NC(=O)/C(=N\O)c3csc(N)n3)[C@H]2SC1 [Cefdinir] | 0.892 | 0.765 | 2.48 | 1.4 | 1.17 | 0.686
CCCNC(C)C(=O)Nc1ccccc1C (configuration not stated) [Prilocaine hydrochloride] | 0.697 | 0.662 | 0.635 | 0.843 | 0.473 | 0.791
COc1cc(C(=O)O)ccc1NC(=O)[C@@H]1N[C@@H](CC(C)(C)C)[C@](C#N)(c2ccc(Cl)cc2F)[C@H]1c1cccc(Cl)c1F [Idasanutlin (RG-7388)] | 1.61 | 1.57 | 1.55 | 1.43 | 1.15 | 1.59
O=C(O)[C@@H](S)[C@@H](S)C(=O)O [Succimer] | 1.49 | 1.41 | 1.53 | 1.35 | 0.53 | 1.55
NC[C@H]1CC[C@H](C(=O)O)CC1 [Tranexamic Acid] | 1.31 | 0.903 | 0.735 | 0.672 | 1.31 | 1.09
C[C@@H](N)c1ccc(C(=O)Nc2ccnc3[nH]ccc23)cc1 | 1.87 | 3.06 | 3.16 | 3.73 | 2.26 | 2.05
CCCCCCCCCCCCCCCCn1cc[n+](Cc2ccccc2)c1C | 3.58 | 4.18 | 2.89 | 2.94 | 4.61 | 4.19
CC(=O)Oc1ccc(C(c2ccc(OC(C)=O)cc2)c2ccccn2)cc1 [Bisacodyl] | 1.2 | 1.2 | 0.531 | 3.08 | 0.712 | 1.41
Cc1ccc(NS(=O)(=O)c2cccc(C#N)c2)c2[nH]cc(C#N)c12 | 1.84 | 2.34 | 1.67 | 1.89 | 2.04 | 2.09
Cc1nc(Nc2ccc(F)cc2)nc(N2CCc3ccccc3C2C)c1C (configuration not stated) [Revaprazan Hydrochloride] | 1.38 | 1.19 | 1.06 | 1.28 | 1.21 | 1.13
O=C1CN(/N=C/c2ccc(-c3ccc([N+](=O)[O-])cc3)o2)C(=O)N1 [Dantrolene sodium] | 0.573 | 0.503 | 1.37 | 0.968 | 0.758 | 1.01
CC1Oc2cc(cnc2N)-c2c(nn(C)c2C#N)CN(C)C(=O)c2ccc(F)cc21 (configuration not stated) | 0.876 | 1.02 | 1.34 | 1.55 | 2.11 | 1.26
Cc1[nH]c(/C=C2\C(=O)Nc3ccc(S(=O)(=O)Cc4c(Cl)cccc4Cl)cc32)c(C)c1C(=O)N1CCC[C@@H]1CN1CCCC1 | 3.99 | 4.22 | 1.16 | 2 | 1.59 | 4.7

Compound | Euclidean distance (786-O) | Euclidean distance (A549) | Euclidean distance (DU145) | Euclidean distance (FB) | Euclidean distance (HEPG2) | Euclidean distance (OVCAR4)
Cc1ccc(N(CC2=NCCN2)c2cccc(O)c2)cc1 [Phentolamine Mesylate] | 1.55 | 0.595 | 0.949 | 1.19 | 1.72 | 1.1
CS(=O)(=O)N1CCN(Cc2cc3nc(-c4cccc5[nH]ncc45)nc(N4CCOCC4)c3s2)CC1 | 2.85 | 2.71 | 1.63 | 2.18 | 1.4 | 1.83
O=c1ccc2ccc(O)c(O)c2o1 [Daphnetin] | 1.49 | 0.859 | 0.975 | 1.15 | 1.18 | 0.972
Cc1c(Cc2ccc3ccccc3n2)c2cc(F)ccc2n1CC(=O)O | 1.27 | 1.14 | 0.888 | 1.16 | 2.13 | 1.52
Cn1cc(-c2cnn3c(N)c(Br)c([C@@H]4CCCNC4)nc23)cn1 | 2.18 | 1.1 | 1.19 | 2.96 | 1.35 | 2.36
O=C(Nc1ccccc1)c1ccccc1O [Salicylanilide] | 0.807 | 0.631 | 0.393 | 0.532 | 0.798 | 0.892
CC[C@]1(O)C[C@@H]2CN(CCc3c([nH]c4ccccc34)[C@@](C(=O)OC)(c3cc4c(cc3OC)N(C)[C@H]3[C@@](O)(C(=O)OC)[C@H](OC(C)=O)[C@]5(CC)C=CCN6CC[C@]43[C@@H]65)C2)C1 [Vinblastine sulfate] | 3.25 | 3.68 | 4.31 | 3.49 | 3.33 | 3
NCCCC[C@H](N[C@@H](CCc1ccccc1)C(=O)O)C(=O)N1CCC[C@H]1C(=O)O [Lisinopril dihydrate] | 1.2 | 0.621 | 0.821 | 0.86 | 0.746 | 1.51
CC1(C)S[C@@H]2[C@H](NC(=O)[C@H](N)c3ccccc3)C(=O)N2[C@H]1C(=O)O [Ampicillin Trihydrate] | 1.3 | 1.2 | 0.921 | 0.762 | 0.667 | 1.53
C=C1CC[C@@H]2[C@](C)(CO)[C@H](O)CC[C@@]2(C)[C@H]1C/C=C1\C=COC1=O [Dehydroandrographolide] | 1 | 0.867 | 0.554 | 0.87 | 0.517 | 1.29
Cc1c(-c2ccc(-c3ccccc3F)cc2)nc2ccc(F)cc2c1C(=O)O [Brequinar] | 1.61 | 1.46 | 0.974 | 0.698 | 1.44 | 1.45
COc1ccc2c(c1)C(=O)N(CCc1ccc(S(=O)(=O)NC(=O)NC3CCCCC3)cc1)C(=O)C2(C)C [Gliquidone] | 1.02 | 0.773 | 1.03 | 1.06 | 3.11 | 0.973
CCC/N=C1\S/C(=C\c2ccc(OC[C@H](O)CO)c(Cl)c2)C(=O)N1c1ccccc1C [Ponesimod] | 1.96 | 1.39 | 0.669 | 1 | 1.32 | 1.26
Nc1nc2[nH]cc(CCc3ccc(C(=O)N[C@@H](CCC(=O)O)C(=O)O)cc3)c2c(=O)[nH]1 [Pemetrexed] | 1.73 | 2.69 | 1.14 | 0.521 | 1.85 | 3.1
CCCN[C@H]1CCc2nc(N)sc2C1 [Pramipexole dihydrochloride] | 0.969 | 0.801 | 1.16 | 1.09 | 0.46 | 1.16
NC[C@H]1O[C@H](O[C@H]2[C@H](O)[C@@H](O[C@H]3O[C@H](CO)[C@@H](O)[C@H](N)[C@H]3O)[C@H](N)C[C@@H]2N)[C@H](N)C[C@@H]1O [Tobramycin] | 0.897 | 1.31 | 1.34 | 0.987 | 0.563 | 1.4
C[N+]1(C)CCC(=C(c2ccccc2)c2ccccc2)CC1 [Diphemanil Methylsulfate] | 1.08 | 0.915 | 1.02 | 0.946 | 0.465 | 1.83
CS(=O)(=O)c1cccc(C[C@H](NC(=O)c2c(Cl)cc3c(c2Cl)CCN(C(=O)c2ccc4ccoc4c2)C3)C(=O)O)c1 [Lifitegrast] | 1.08 | 0.823 | 1.53 | 1.16 | 0.431 | 1.27
FC(F)(F)c1ccc(/C=C/c2nc(COc3ccc(CCCCn4ccnn4)cc3)co2)cc1 [Mubritinib (TAK 165)] | 0.614 | 1.76 | 1.4 | 1.61 | 1.89 | 1.42
CC1(COc2ccc3c(c2)ncn3-c2ccc3cccc(N4CCC(N)CC4)c3n2)COC1 | 3.62 | 3.9 | 3.27 | 3.75 | 3.6 | 3.78
C#CCN[C@@H]1CCc2ccccc21 [Rasagiline Mesylate] | 1.19 | 0.608 | 0.782 | 0.686 | 1.01 | 1.18
O=C(Nc1cccc(C2=NCCN2)c1)Nc1cccc(C2=NCCN2)c1 [Imidocarb dipropionate] | 1.26 | 1.66 | 1.76 | 1.4 | 1.23 | 1.75
COc1cc2c(cc1-c1c(C)noc1C)ncc1[nH]c(=O)n([C@H](C)c3ccccn3)c12 | 2.62 | 2.24 | 1.84 | 3.75 | 1.77 | 2.03
